From PubChem BioAssay AID1117361 (Southern Research Institute, 2015)
About 900 (25%) of roughly 3,600 compounds were called active. No rule for the calls is given here. A selection follows. Measured potencies and affinities stand elsewhere.

Each compound was assayed against Protein Tat (Human immunodeficiency virus type 1 group M subtype B (isolate HXB2)) (UniProt P04608) (assay: HIV-1 Tat–TAR interaction blockers – biochemical, fluorescence polarization, FAM-labeled TAR RNA, counter-screen for Vif-APOBEC3G degradation inhibitor project, dose response (AID 1117361)). Details: Tat-TAR RNA binding; series mostly up to 100 µM; inhibition: at the top concentration.

**Q.** With `CCC1CCC2(CC1)NC(=O)N(CC(=O)Nc1ccc(OC)c(Cl)c1)C2=O` (stereo unspecified) as the compound, how does the “inhibition” value read?
**A.** 0.82% (inactive)

**Q.** With `Cc1ccc2c(Cl)cc(Cl)c(OCC(=O)NCc3ccco3)c2n1` as the compound, how does the “inhibition” value read?
**A.** 2.03% (inactive)

**Q.** For `CC(C)(C)NC(=O)COC(=O)c1cc(S(=O)(=O)N2CCCCC2)ccc1N1CCOCC1`, which “inhibition” value is on record?
**A.** 14.2% (inactive)

**Q.** `CCOCCCNC(=O)c1ccccc1Br` was tested. Which outcome did it give?
**A.** inactive

**Q.** With `O=C1[C@@H]2CSCN2C(=O)CN1CCc1cccc(F)c1` as the compound, how does the outcome read?
**A.** inactive

**Q.** For `COc1ccc(C(=O)Cn2c(=N)n(C)c3ccccc32)cc1`, which outcome is on record?
**A.** inactive

**Q.** How did the outcome turn out when `CCn1c(CNC(C)=O)nnc1SCC(=O)c1ccc(Br)cc1` was run?
**A.** inactive

**Q.** How did the outcome turn out when `CCN(c1ccccc1)S(=O)(=O)c1ccc(C(=O)NNC(=O)c2ccccc2F)cc1` was run?
**A.** inactive

**Q.** For `CN(C(=O)CSc1nnc(N)s1)c1c(N)n(Cc2ccccc2)c(=O)[nH]c1=O`, which “inhibition” value is on record?
**A.** 7.43% (inactive)

**Q.** With `CC(C)CN(C(=O)CN1CCN(S(=O)(=O)c2ccccc2)CC1)c1c(N)n(CC(C)C)c(=O)[nH]c1=O` as the compound, how does the outcome read?
**A.** inactive

**Q.** How did the “inhibition” value turn out when `Cc1cccc(N2CCN(CC(=O)Nc3nccs3)CC2)c1C` was run?
**A.** 3.38% (inactive)

**Q.** How did the “inhibition” value turn out when `COC(=O)CSc1nnc(CNC(=O)c2ccccc2OC)n1-c1ccc(OC)cc1` was run?
**A.** 2.73% (inactive)

**Q.** For `CS(=O)(=O)N1CCCC(C(=O)NCCCN2CCC(Cc3ccccc3)CC2)C1` (stereo unspecified), which “inhibition” value is on record?
**A.** 3.41% (inactive)

**Q.** With `O=C1C2C3CC(C(Br)C3Br)C2C(=O)N1c1ccccn1` (stereo unspecified) as the compound, how does the “inhibition” value read?
**A.** 1.35% (inactive)

**Q.** Which outcome does the source give for `CCOc1ccc2nc(N3CCCC(C(=O)NCCCN4CCOCC4)C3)sc2c1` (stereo unspecified) here?
**A.** inactive

**Q.** For `COc1cc(OC)c2ccc(=O)oc2c1C(CCN1CCCC(C)C1)c1ccc2c(c1)OCO2` (stereo unspecified), which “inhibition” value is on record?
**A.** 0.82% (inactive)

**Q.** Which “inhibition” value does the source give for `O=C1C(Cc2ccccc2)SC(=Nc2ccccc2)N1c1ccccc1` (stereo unspecified) here?
**A.** 0.68% (inactive)

**Q.** How did the outcome turn out when `COc1ccc2[nH]c(C(=O)O)c(CCN3C(=O)c4cccc([N+](=O)[O-])c4C3=O)c2c1` was run?
**A.** inactive

**Q.** Which “inhibition” value does the source give for `COc1ccc2nc(NNC(=O)c3cc(=O)c4ccccc4o3)sc2c1` here?
**A.** 19% (inactive)

**Q.** How did the “inhibition” value turn out when `Cc1ccc2cc3c(NC(=O)c4cccnc4)nn(C)c3nc2c1` was run?
**A.** 18.2% (inactive)

**Q.** With `O=C1C2CCCN2C(c2ccccc2)N1c1nccs1` (stereo unspecified) as the compound, how does the “inhibition” value read?
**A.** 17.1% (inactive)

**Q.** `O=C1NN(c2cccc(Br)c2)C(=O)/C1=C\c1ccccc1` was tested. Which outcome did it give?
**A.** inactive

**Q.** Which outcome does the source give for `CCCCc1cc(=O)oc2cc(OCC(=O)N(CC)CC)c(Cl)cc12` here?
**A.** inactive

**Q.** With `Cc1ccccc1C(=O)NCC(=O)OC(C)C(=O)NC(C)CCc1ccccc1` (stereo unspecified) as the compound, how does the “inhibition” value read?
**A.** 5.77% (inactive)

**Q.** Which “inhibition” value does the source give for `O=C(Nc1cccc(OC(F)(F)F)c1)c1ccc(Br)o1` here?
**A.** 20.9% (inactive)

**Q.** Which “inhibition” value does the source give for `CC(C)(C)n1nc2c(c1NC(=O)c1ccc(Br)o1)CS(=O)C2` (stereo unspecified) here?
**A.** 9.55% (inactive)

**Q.** With `Cc1cc(C)c2nc(SCC(=O)NCCN3C(=O)CSC3=O)cc(C)c2c1` as the compound, how does the outcome read?
**A.** inactive

**Q.** Which “inhibition” value does the source give for `CCN(CC)CCNC(=O)Cc1c(C(=O)O)n(C)c2ccccc12` here?
**A.** 10.8% (inactive)

**Q.** With `COc1ccc(NC(=O)CN2CCC(C(N)=O)CC2)cc1` as the compound, how does the “inhibition” value read?
**A.** 0.68% (inactive)

**Q.** `O=c1cc(CO)oc(C(Nc2ccccn2)c2ccc(F)cc2)c1O` (stereo unspecified) was tested. Which “inhibition” value did it give?
**A.** 16.2% (inactive)

**Q.** For `OCCNc1ccc(Cl)cc1`, which “inhibition” value is on record?
**A.** 6.08% (inactive)

**Q.** Which “inhibition” value does the source give for `O=C(c1ccco1)N1CCN(C(=O)c2cn(-c3ccccc3)nc2-c2ccccc2)CC1` here?
**A.** 6.6% (inactive)

**Q.** For `O=C(c1ccco1)N1CCN=C1SCc1cccc(Cl)c1`, which “inhibition” value is on record?
**A.** 6.08% (inactive)

**Q.** How did the “inhibition” value turn out when `CC(C)(C)c1cc(C(C)(C)C)cc(S(=O)(=O)CCc2ccccn2)c1` was run?
**A.** 3.41% (inactive)

**Q.** For `C#CC(=O)N(c1cc(OC)ccc1OC)C(C(=O)NC1CCCC1)c1cccs1` (stereo unspecified), which “inhibition” value is on record?
**A.** 5.41% (inactive)

**Q.** `COc1ccccc1-c1c(C)[nH]n2c(=O)c(Cc3ccccc3)c(C)nc12` was tested. Which outcome did it give?
**A.** inactive

**Q.** With `CCOC(=O)Nc1nnc(-c2ccccc2OC)s1` as the compound, how does the “inhibition” value read?
**A.** 2.73% (inactive)

**Q.** For `O=C(O)Cn1c(SC2CCCCC2)nc2ccccc21`, which “inhibition” value is on record?
**A.** 0.68% (inactive)

**Q.** `Cc1nn(Cc2ccc(Cl)cc2)c(C)c1NC(=O)c1cc(-c2ccc3c(c2)OCO3)on1` was tested. Which outcome did it give?
**A.** inactive

**Q.** For `Cc1cc(C)cc(NC(=O)CN2CCC(NC(=O)Cc3ccccc3)CC2)c1`, which outcome is on record?
**A.** inactive

**Q.** With `CC(C)c1ccc(-c2nc(N3CCCC3)nc3n[nH]c(N)c23)cc1` as the compound, how does the “inhibition” value read?
**A.** 3.38% (inactive)

**Q.** How did the “inhibition” value turn out when `N#Cc1ccc(N2CCN(C(=O)c3cccc(F)c3)CC2)c(F)c1` was run?
**A.** 5.41% (inactive)

**Q.** For `CC(C)Oc1ccc2ccccc2c1C=O`, which “inhibition” value is on record?
**A.** 21.6% (inactive)

**Q.** For `Cc1cc(C)n2nc(SC(C)C(=O)N3CCCC3)nc2n1` (stereo unspecified), which outcome is on record?
**A.** inactive

**Q.** Which “inhibition” value does the source give for `COc1ccc(CCNCc2ccc(OCc3ccccc3)cc2)cc1` here?
**A.** 0.33% (inactive)

**Q.** `Oc1ccc(/C=N/N=C/c2ccc(O)c(O)c2)cc1O` was tested. Which outcome did it give?
**A.** inactive

**Q.** With `Cc1nc(OCc2ccccc2)c2ccccc2n1` as the compound, how does the “inhibition” value read?
**A.** 5.41% (inactive)

**Q.** How did the “inhibition” value turn out when `O=c1cc(CSc2ccccn2)c2ccccc2[nH]1` was run?
**A.** 6.08% (inactive)

**Q.** `Cc1ccnc(N2CCCC(C(=O)Nc3cc(F)ccc3C)C2)n1` (stereo unspecified) was tested. Which “inhibition” value did it give?
**A.** 3.67% (inactive)

**Q.** Which “inhibition” value does the source give for `Cn1c(=O)c2c(ncn2CCCNC2=CC(C)(C)CC(=O)C2)n(C)c1=O` here?
**A.** 0.68% (inactive)

**Q.** For `N=C1C(c2nc3ccccc3c(=O)[nH]2)=C(O)CN1c1ccccc1`, which “inhibition” value is on record?
**A.** 5.41% (inactive)

**Q.** With `C/C(=N\OCC(=O)Nc1ccc2c(c1)OCCO2)c1ccc2c(c1)OCCO2` as the compound, how does the “inhibition” value read?
**A.** 3.41% (inactive)

**Q.** With `O=C(Nc1ccc2c(c1)OCCO2)C1CCC1` as the compound, how does the “inhibition” value read?
**A.** 4.73% (inactive)

**Q.** For `COc1ccc(-c2cc(C(=O)NCCCn3ccnc3)no2)cc1OC`, which “inhibition” value is on record?
**A.** 2.7% (inactive)

**Q.** How did the outcome turn out when `O=C(CSc1nnc(CCCO)n1-c1ccccc1)NCCc1ccccc1` was run?
**A.** inactive

**Q.** `CCc1ccc(N(C2C=CS(=O)(=O)C2)S(=O)(=O)c2ccc(C)cc2)cc1` (stereo unspecified) was tested. Which outcome did it give?
**A.** inactive
